MbtI inh: blocks the Mycobacterium tuberculosis siderophore enzyme MbtI | AID 493033 | inhibition, % (no concentration beside the values) | P9WFX0 | purified MbtI enzyme, fluorescence intensity read-out | 100,000 compounds, 0.89% hits; in the data active means inhibition mostly above about 56%, no sharp cut-off; inactive means mostly below about 77%
PV pol inh: poliovirus RNA polymerase inhibition | % elongation, % (compound at 16.7 µg/mL) | P03300 | poliovirus polymerase elongation, fluorescence polarization; stronger effect = lower value | 150,000 compounds, 0.66% hits; in the data active means % elongation below about 90%
Mtb MenB inh: inhibitors of Mycobacterium tuberculosis MenB enzyme | P9WNP5 | MenB enzyme assay, absorbance read-out | inhibition, % (no concentration beside the values) | 100,000 compounds, 0.43% hits; in the data active means inhibition above about 21%, passing the limit was not always enough
Target sequence (P9WNP5 whole entry, looked up): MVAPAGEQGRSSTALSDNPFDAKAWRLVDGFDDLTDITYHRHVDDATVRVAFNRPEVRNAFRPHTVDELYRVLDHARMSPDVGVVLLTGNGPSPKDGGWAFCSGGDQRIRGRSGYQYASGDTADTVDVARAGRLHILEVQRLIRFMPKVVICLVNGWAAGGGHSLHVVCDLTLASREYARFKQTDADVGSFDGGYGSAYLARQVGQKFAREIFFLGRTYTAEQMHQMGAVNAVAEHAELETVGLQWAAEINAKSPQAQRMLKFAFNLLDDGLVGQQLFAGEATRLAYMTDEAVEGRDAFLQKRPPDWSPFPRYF
AID504770: growth inhibitors of E. coli YBA685 in a screen for V. cholerae RctB (chromosome II replication) inhibitors; E. coli YBA685 rctB-dependent plasmid, OD600 growth, 3 h; stronger effect = lower value; z-score (no concentration beside the values); 130,000 compounds, 0.27% hits; in the data active means z-score below about -2, passing the limit was not always enough
* marks the source's active call; other numbers are inactive results; ! = not confirmed by another sample. Rows were chosen to be rich in hits. Some 1.5% of all compounds tested hit in one or more screens of this group.

Results for Cc1nn2c(=O)cc(COC(=O)C(Cc3ccccc3)NC(=O)c3ccccc3)nc2s1 (configuration not stated) ?
MbtI inh: -4.8; Mtb MenB inh: 5.3; AID504770: -0.6

Results for S=C(Nc1ccc2nsnc2c1)N1CCCC1 ?
MbtI inh: -11.7; PV pol inh: 89.0*; Mtb MenB inh: -4.5; AID504770: 0.1

Results for CN(C)[C@@H]1C(=O)C(C(N)=O)=C(O)[C@@]2(O)C(=O)C3=C(O)c4c(O)cccc4[C@@](C)(O)[C@H]3C[C@@H]12 ?
MbtI inh: 2.8; PV pol inh: 99.0; Mtb MenB inh: -0.9; AID504770: -3.2*

What do the screens show for `O=C(CN1CCN(S(=O)(=O)c2ccc(F)cc2)CC1)Nc1ccc(F)c(F)c1`?
MbtI inh: -38.9; PV pol inh: 102.0; Mtb MenB inh: -8.1; AID504770: -0.7

Results for COc1cc(CC(=O)Nc2cc(Cl)ccc2Sc2nncn2C)cc(OC)c1OC ?
MbtI inh: 13.7; PV pol inh: 103.0; Mtb MenB inh: -25.0; AID504770: 0.7

How did CCN(c1ccccc1)S(=O)(=O)c1ccc(C(=O)OCC#N)cc1 do in these assays?
MbtI inh: -0.8; PV pol inh: 66.0*; Mtb MenB inh: 11.9; AID504770: -0.4

What do the screens show for `CN(C)S(=O)(=O)c1ccc(=S)[nH]c1`?
MbtI inh: 94.8*; PV pol inh: 96.0; Mtb MenB inh: -52.6; AID504770: -0.75

Results for S=C(NC1CCCCCC1)NC1CC1 ?
MbtI inh: 1.1; PV pol inh: 98.0; Mtb MenB inh: -2.1; AID504770: -0.35

What do the screens show for `O=C(O)C(Cc1c[nH]c2ccccc12)N1C(=O)C2CC=CCC2C1=O` (configuration not stated)?
AID504770: -1.6

Results for Clc1ccc(C2=NNC(=NCc3ccc4c(c3)OCO4)SC2)cc1 ?
MbtI inh: 46.7; PV pol inh: 85.0*; Mtb MenB inh: -29.2; AID504770: -0.7

Results for COC(=O)C1=NNC2(c3ccc(C)cc3)C(=O)N(c3ccc(C)cc3)C(=O)C12 (configuration not stated) ?
MbtI inh: -12.4; PV pol inh: 102.0; Mtb MenB inh: 35.8*; AID504770: 1.5

How did CC1(C)CSC(=NCc2ccccc2)N1C(=O)Cn1[nH]c(=O)c2ccccc2c1=O do in these assays?
MbtI inh: -12.8; PV pol inh: 95.0; Mtb MenB inh: -41.9; AID504770: 0.3

Results for N#Cc1c(NC(=O)COCc2cc(-c3ccco3)on2)sc2c1CCCC2 ?
MbtI inh: 71.2; PV pol inh: 100.0; Mtb MenB inh: -13.2; AID504770: 0.6

Results for O=C(CC12CC3CC(CC(C3)C1)C2)NCC(=O)N1CCCC1 ?
MbtI inh: -14.4; PV pol inh: 86.0*; Mtb MenB inh: -15.9; AID504770: -1.2

What do the screens show for `Oc1ccc(NCc2ccc(Br)cc2)cc1`?
MbtI inh: 19.6; PV pol inh: 102.0; Mtb MenB inh: 4.7; AID504770: -0.7

How did COC(=O)c1c(NC(=O)C(F)(F)F)sc2c1CCCC2 do in these assays?
PV pol inh: 88.0*; Mtb MenB inh: -20.1; AID504770: -4.5

What do the screens show for `Clc1nc2ccc3nsnc3c2nc1Cl`?
MbtI inh: 88.1; PV pol inh: 42.0*; Mtb MenB inh: 11.1; AID504770: -0.05

Results for O=C(Nc1ccc(F)cc1F)c1ccc2c(c1)C(=O)N(Cc1ccco1)C2=O ?
MbtI inh: 2.2; AID504770: 1.35

What do the screens show for `CCCCC(CC)CN=C(N)NC(N)=NCCCCCCN=C(N)NC(N)=NCC(CC)CCCC` (configuration not stated)?
MbtI inh: 54.9*!; PV pol inh: 98.0; Mtb MenB inh: -3.6; AID504770: -5.1*

What do the screens show for `C=C(C)c1c2c(c(Cl)c3ccccc13)C[N+](CC)(CC)C2`?
MbtI inh: 10.2; PV pol inh: 102.0; Mtb MenB inh: -9.8; AID504770: 0.85

How did N#C/C(=C(/O)CSc1nc2ccccc2o1)c1nc2ccccc2[nH]1 do in these assays?
MbtI inh: -3.0; PV pol inh: 111.0; Mtb MenB inh: -2.4; AID504770: 0.2

How did Cc1ccc(C(=S)N2CCOCC2)cc1 do in these assays?
MbtI inh: 97.2*; PV pol inh: 98.0; Mtb MenB inh: 1.3; AID504770: 0

How did O=C(c1ccc(N2CCCc3ccccc32)s1)N1CCCC1 do in these assays?
MbtI inh: 127.0; PV pol inh: 100.0; Mtb MenB inh: -23.2; AID504770: -2.2*

How did CCc1ccccc1NC(=O)CCC(=O)O do in these assays?
MbtI inh: -9.2; PV pol inh: 100.0; Mtb MenB inh: 32.0*; AID504770: 0.6

What do the screens show for `O=C1OCCN1/N=C/c1ccc([N+](=O)[O-])o1`?
MbtI inh: 8.3; PV pol inh: 98.0; Mtb MenB inh: 1.7; AID504770: -4.35*

What do the screens show for `CN=C1SC(CC(=O)Nc2ccccc2)C(=O)N1C` (configuration not stated)?
MbtI inh: -7.5; Mtb MenB inh: -7.9; AID504770: 0.4

Results for O=C(OCc1nc2ccccc2s1)c1ccc(N2C(=O)CCC2=O)cc1 ?
AID504770: 0.3

Results for N#C/C(=C1/NS(=O)(=O)c2ccccc21)c1nc2ccccc2[nH]1 ?
MbtI inh: -6.1; PV pol inh: 104.0; Mtb MenB inh: -16.4; AID504770: -0.85

What do the screens show for `CCCN(CCC)C(=O)CCc1ccccc1`?
MbtI inh: -8.2; PV pol inh: 98.0; Mtb MenB inh: -19.9; AID504770: -0.8

Results for Fc1ccc(C(c2nnnn2Cc2ccccc2)N2CCSCC2)cc1 (configuration not stated) ?
MbtI inh: -5.7; PV pol inh: 102.0; Mtb MenB inh: -0.5; AID504770: -0.1

How did CN(C)S(=O)(=O)c1cccc(-c2nnc3n2N=C(c2cccs2)CS3)c1 do in these assays?
MbtI inh: 97.3*; PV pol inh: 76.0*; Mtb MenB inh: -51.9; AID504770: 0.05

How did S=C(SCc1nnc(-c2ccc(Cl)cc2)o1)N1CCCC1 do in these assays?
MbtI inh: -3.5; PV pol inh: 105.0; Mtb MenB inh: -21.3; AID504770: -0.35

Results for O=C1Nc2cc(C(=O)N3CC=C(c4ccccc4)CC3)ccc2Sc2ccccc21 ?
AID504770: 0.4

Results for NC(=O)n1c(CCC(=O)O)nc2sc3c(c2c1=O)CCC3 ?
MbtI inh: 21.0; PV pol inh: 85.0*; Mtb MenB inh: -27.9; AID504770: 0

What do the screens show for `COc1cc(NC(=O)C(F)(F)F)c(OC)cc1Br`?
MbtI inh: -6.6; PV pol inh: 102.0; Mtb MenB inh: 32.8*; AID504770: -0.5

How did c1ccc2c(c1)COC1(CCCCC1)N2 do in these assays?
MbtI inh: 0.6; PV pol inh: 102.0; Mtb MenB inh: 38.1*; AID504770: 1.15

What do the screens show for `O=c1c[n+]([O-])c2ccccc2n1OCc1ccccn1`?
MbtI inh: -8.1; PV pol inh: 103.0; Mtb MenB inh: -49.4; AID504770: 2

Results for O=C(O)CCC(=O)Nc1cccc2ccccc12 ?
AID504770: -0.95

How did COc1cccc(OC(=O)CSc2nnc(-c3ccc4c(c3)OCO4)o2)c1 do in these assays?
PV pol inh: 87.0*
